Experimental findings from PMC12136788 are described below.

Whole data set: some 5,800 sequences, median “enrichment r” near 0.68, cut for the highest 2% near 11. Not all results are given here.

To fix the notation:
T1: UNK ZnF1-6 (called full-length) (human, UniProt Q9C0B0 30-357)
T1 sequence: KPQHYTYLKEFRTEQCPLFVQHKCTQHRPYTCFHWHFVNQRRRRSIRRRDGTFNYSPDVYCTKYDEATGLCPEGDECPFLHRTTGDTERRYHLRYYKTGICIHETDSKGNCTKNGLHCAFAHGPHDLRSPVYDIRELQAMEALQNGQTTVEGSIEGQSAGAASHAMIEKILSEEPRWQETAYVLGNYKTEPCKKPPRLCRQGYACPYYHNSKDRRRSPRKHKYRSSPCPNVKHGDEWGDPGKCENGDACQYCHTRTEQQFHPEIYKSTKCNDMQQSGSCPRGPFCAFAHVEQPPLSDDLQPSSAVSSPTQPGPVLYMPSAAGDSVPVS

B1: chr12:76028832:76028933:-|3pUTR|ENSG00000139289|msi1|total|mutant (ssRNA)
RNA: GGGAGUUCUACAGUCCGACGAUCAAAGGAAAAGACUGGAUAAACACAGGAUUUUCAGUAAGAAAACAACCCCAGUCUUGUCUCCGAAGCCACUUGUUGAGGAGUCUGUUGGGGGAAAAAAGAGGAUAUGCUUUUAAAGGCCGACAACAGAGGAUUGAGCAUCA
B2: chr3:27418507:27418620:-|CDS|ENSG00000033867|unk|FALSE|bound_elsewhere (ssRNA)
RNA: GGGAGUUCUACAGUCCGACGAUCUGAUGUAGCUUAUAAAGCAAAAGACAGAAAUGACCUCUUAUCUGGAAUUGAUGAAUUUUUAGAUCAAGUAACUGUCCUACCUCCAGGAGAGUGGGAUCCUUCUAUACGCAUAGAACCACCCAACAGAGGAUUGAGCAUCA
B3: chr11:35619468:35619569:+|CDS|ENSG00000179431|unk|FALSE|unique (ssRNA)
RNA: GGGAGUUCUACAGUCCGACGAUCCCCCCUCCGGGAUGCCGGGGGUGAGCUGGCCAACCUCAGCCAGGCGGAGCUGGUGGACCUAGUACAAUGGACCGACUUAAUCCUUUUCGACUACCUGACGGCCAACUUCGACCGGCUCGUCAACAGAGGAUUGAGCAUCA
B4: chr5:91369659:91369760:-|3pUTR|ENSG00000113369|msi1|total|mutant (ssRNA)
RNA: GGGAGUUCUACAGUCCGACGAUCUCAGCAUUUUCCAAGGUACCAAGUGUACUUAUUUUGUUGUUGUUGUUGUUGUUGUAUUUCCGAAGGAAUUCAGCUCUGAUGUUUUUAAAGAAAACCAGCAUCUCUGAUGUUGCAACAUACCAACAGAGGAUUGAGCAUCA
B5: chr9:35056615:35056731:-|3pUTR|ENSG00000165280|msi1|FALSE|unique (ssRNA)
RNA: GGGAGUUCUACAGUCCGACGAUCCCCUAUCCAACCUGGGUAGGUGGGUAGGGGCCACAGUUGCUGGAUGUUUAUAUAGAGAGUAGGUUGAUUUAUUUUACAUGCUUUUGAGUUAAUGUUGGAAAACUAAUCACAAGCAGUUUCCAACAGAGGAUUGAGCAUCA
B6: chr6:149379354:149379455:+|CDS|ENSG00000055208|msi1|FALSE|bound_elsewhere (ssRNA)
RNA: GGGAGUUCUACAGUCCGACGAUCAGGGGUGGUGUCCCCUACCUUUGAACUUACAAAUCUUCUUAAUCAUCCUGAUCAUUAUGUAGAAACCGAGAAUAUUCAGCACCUCACGGACCCUACAUUAGCACAUGUGGAUAGAAUAAGCAACAGAGGAUUGAGCAUCA
B7: chr17:81921741:81921842:-|3pUTR|ENSG00000197063|msi1|total|mutant (ssRNA)
RNA: GGGAGUUCUACAGUCCGACGAUCAAUUAUAUGUUUAAAAGUUAAAGAAAAAAGAGCUGCAGAGUAUUUAUAAAACUGUCUUUCCGAAAAAAAACAAGCAAGAAGACCAUUUGACCAUAUGAAUGGAAAAGGGAAGAAAGUAUACAACAGAGGAUUGAGCAUCA
B8: chr1:110947961:110948399:-|CDS|ENSG00000121931|control|control|control (ssRNA)
RNA: GGGAGUUCUACAGUCCGACGAUCAAGUCAUUUCUUCAAUAAAAAUUAUACCGAAGAUAUUUUCCCAGUGACACCACCGGAGUUAGAAGAAACCAUUCGAGAUGAAAAAAUAAGAAGACUUAAGCAGGUGCUGAGAGAGAAAGACAACAGAGGAUUGAGCAUCA
B9: chrX:153456492:153456651:-|CDS|ENSG00000213397|control|control|control (ssRNA)
RNA: GGGAGUUCUACAGUCCGACGAUCAUGGAGCACUUCGAGGACACCAGGGAGAAGAACGAGGCCUUGCUGGGGGAGCUCUUCUCUAGCCCCCACCUGCAGAUGCUCCUGAAUCCAGAGUGCGACCCGUGGCCCCUGGACAUGCAGCAACAGAGGAUUGAGCAUCA
B10: ENSG00000130720:stop:overlap|stop_codon|ENSG00000130720|stop_codon|NA|stop_codon (ssRNA)
RNA: GGGAGUUCUACAGUCCGACGAUCGCUGGCAGUACUCACUCAAGUUCUCUGAGAUGAAGAUCCGGCCGGUCCGGGAGGACCGCUAGACUGGUGCACCUUGUCCUUGGCCCUGCUGGUCCCUGUCGCCCCAUCCCCGACCCCACCCAACAGAGGAUUGAGCAUCA
B11: chr3:89481969:89482070:+|3pUTR|ENSG00000044524|msi1|total|mutant (ssRNA)
RNA: GGGAGUUCUACAGUCCGACGAUCAUAUGUGUUUACUUUAAACUUGUCUUUUCAAAAUAUUACUCAGUUUAUGUUGUACAAUGCCGAUGGCCUCUUACUAAUGUAAAAUGAUUUGCCGUGGAAACAUUUAUAUUUUUAUAAUAACAACAGAGGAUUGAGCAUCA
B12: chr4:123402332:123402450:+|CDS|ENSG00000164056|unk|total|mutant (ssRNA)
RNA: GGGAGUUCUACAGUCCGACGAUCGACGAAGGGGAUUCCUAUUCAGAUAAUCCUUGCUCCUGUUCACAAUCACACUGCUGCUCCCGAUACCUGUGUAUGGGAGCCAUGUCUUUAUUUUUACCUUGCUUACUCUGUUAUCCUCCUCAACAGAGGAUUGAGCAUCA
B13: chr1:198253062:198253183:+|CDS|ENSG00000151414|unk|total|mutant (ssRNA)
RNA: GGGAGUUCUACAGUCCGACGAUCAUGGGCUAUAAUACAUCCGCCAACUUUCGAACCGAAAAGAAAAUUGGUCGCGGACAAUUCCGUGAAGUUUACCGAGCAGCCUGUCUCUUGGAUGGAGUACCAGCCGCUUUAAAAAAAGUGCAACAGAGGAUUGAGCAUCA
B14: chr6:144852070:144852171:+|3pUTR|ENSG00000152818|unk|FALSE|unique (ssRNA)
RNA: GGGAGUUCUACAGUCCGACGAUCAAGUCCUUAAUAGUUCUUGAAACUCCUAGUUGUUUUCUUGUUGAAAGCAGACACACAUUUAGUGCACGGCUUAUUUUACCUUUCGGGUGAAAGAUCAGAUGUUUUUAUACCCUUCACUUGCAACAGAGGAUUGAGCAUCA
B15: chr22:36281679:36281692:-|3pUTR|ENSG00000100345|msi1_unk|total|mutant (ssRNA)
RNA: GGGAGUUCUACAGUCCGACGAUCUCUUGUGUCUACUCCCGGACUGGGCCCGAGGGUGGUUUACCUGCACCGUUGACUCAGUACCGUUUAAAAAUCUGCCACCUGCACAGGUAUUUUUGAAAGCAAAAUAAGGUUUUCUUUUUUCAACAGAGGAUUGAGCAUCA
B16: chr7:137227872:137228000:-|3pUTR|ENSG00000105894|msi1_unk|total|mutant (ssRNA)
RNA: GGGAGUUCUACAGUCCGACGAUCGGAACAUAAAAAGGACAUCAGCAAACAGGAUCAGUUAACUAUUGCAUUUAUAUGUACCGCCGGCUUUGUAUUCAAAAAUUAUCUACCGCUAAGUACACAAUAAGCAAAAACAAAAAGAAACAACAGAGGAUUGAGCAUCA
B17: ENSG00000165476:stop:overlap|stop_codon|ENSG00000165476|stop_codon|NA|stop_codon (ssRNA)
RNA: GGGAGUUCUACAGUCCGACGAUCAAGAGGUGCGGUACGGGUCACUAAAAUACAAAGUGAAGAAACGACCACAAGUGUAUUUUUAGUCAUCUACACGUCAAAUAUCCCAAGACAGAUUAUGCUAAAUACAUCGACUUCAUCUUCCAACAGAGGAUUGAGCAUCA
B18: ENSG00000138660:stop:overlap|stop_codon|ENSG00000138660|stop_codon|NA|stop_codon (ssRNA)
RNA: GGGAGUUCUACAGUCCGACGAUCCUGUAUUAGAACUGUCUGAUUCUGGCAUAAGGCAUUCUGACACAGAUCAACAGACUCGAUAGGGUAAAAUUGUGUGACCUUGUUUAUCAGUUAUGACCAAAUGUUAAAAACCAACUAGAACAACAGAGGAUUGAGCAUCA
B19: chr3:11557161:11557262:-|3pUTR|ENSG00000144560|msi1|total|mutant (ssRNA)
RNA: GGGAGUUCUACAGUCCGACGAUCCCUCUGACUUUAUACUGUUAUUACUGCAUUUAUUAUUUGCUAUAUUAACCGCUACUAACCCGAAAUCCGAUGAAGCAAGCAUGACAGACACAGCUGUGGAGGUCACAGCUGCUCCUUUUUCAACAGAGGAUUGAGCAUCA
B20: ENSG00000198589:be:win_7201|CDS|ENSG00000198589|bound_else_gene|NA|bound_elsewhere_windowed (ssRNA)
RNA: GGGAGUUCUACAGUCCGACGAUCGAGAGUGAAUUUGUUUCCUGCCAGCUUCACCAAUGGAUUGAUCUCAUUUUUGGCUAUAAACAGCAAGGACCAGAAGCUGUCCGAGCCCUCAAUGUGUUCUAUUACUUGACCUAUGAAGGACAACAGAGGAUUGAGCAUCA
B21: ENSG00000124766:be:win_1851|3pUTR|ENSG00000124766|bound_else_gene|NA|bound_elsewhere_windowed (ssRNA)
RNA: GGGAGUUCUACAGUCCGACGAUCAGAGACUUGAAGGAGUCUCCCCCUUCCUGCAUCACCACCUUGGUUUUGUUUUAUUUUGCUUCUUGGUCAAGAAAGGAGGGGAGAACCCAGCGCACCCCUCCCCCCCUUUUUUUAAACGCGCAACAGAGGAUUGAGCAUCA
B22: chr9:125236489:125236593:-|3pUTR|ENSG00000044574|msi1_unk|total|mutant (ssRNA)
RNA: GGGAGUUCUACAGUCCGACGAUCUGCCGACACUGAUCUGCCCGUGCUGUAAUAUUGUAAAUACUGGACUCAGGAACUUUUGUCCGGAAAAAAUUGAAAGAACUUAAGUCUCGAAUGUAAUUGGAAUCUUCACCUCAGAGUGGACAACAGAGGAUUGAGCAUCA

In this experiment the target is T1, UNK ZnF1-6 (called full-length). Put plainly: nsRBNS (natural sequence RNA bind-n-seq); RBNS binding buffer (assumed for nsRBNS): 25 mM Tris pH 7.5, 150 mM KCl, 3 mM MgCl2, 0.01% Triton X-100, 500 ug/ml BSA, 20 U/ml SUPERase-In, 4 C; UNK is unkempt and MSI1 is Musashi-1; names of the RNAs are library labels; protein concentration not given here; high values mean tight binding.
The molecule B1 showed a binding signal of 0.52 enrichment R.
With B2, the binding signal turned out to be 0.413 enrichment R.
B3: the binding signal came to 0.618 enrichment R.
The value for B4 was 0.292 enrichment R; that for B5 was 0.815 enrichment R.
In turn, B6 gave a binding signal of 0.615 enrichment R.
In the case of B7, the binding signal is 0.865 enrichment R.
Molecule B8 showed a binding signal of 0.797 enrichment R.
B9: the binding signal came to 0.759 enrichment R.
Molecule B10 returned a binding signal of 1.34 enrichment R.
The molecule B11 displayed a binding signal of 0.702 enrichment R.
Molecule B12 displayed a binding signal of 0.585 enrichment R.
B13 had a binding signal of 0.411 enrichment R.
For B14, the binding signal was 0.969 enrichment R.
In the case of B15, the binding signal was determined as 0.546 enrichment R.
To B16 belongs 0.517 enrichment R.
The value for B17 was 0.648 enrichment R; that for B18 was 0.713 enrichment R.
With B19, the binding signal amounted to 0.51 enrichment R.
B20 yielded a binding signal of 0.478 enrichment R.
Take B21: the binding signal is 0.704 enrichment R.
On to B22, for which the binding signal was 0.446 enrichment R.
